PubChem BioAssay (NCI)
About 79,000 compounds went through this panel and 15% of them were active in at least one assay; those are over-represented in the sample as a whole. Calls of active or inactive are those of the source. No stated cut-off is given here; in the data, active means growth inhibition above about 70%; inactive means the rest.

Assays:
[1] = NCI Yeast Anticancer Drug Screen. Data for the rad50 strain (AID 155);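 further: 0% = growth of vehicle-only cultures of the same strain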; details: S. cerevisiae rad50 strain growth inhibition; at 50.0 µM; active compounds read high
Procedure, shortened: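 Cells are treated with compound, grown, and their growth is then scored against vehicle-only cultures of the same repair-deficient yeast strain.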

[2] = NCI Yeast Anticancer Drug Screen. Data for the mec2-1 strain (AID 157); details: S. cerevisiae mec2-1 strain, at 50.0 µM, active compounds read high
Procedure, shortened: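 Growth inhibition is read against vehicle-treated controls after compound exposure of the mec2-1 yeast strain, which is defective in DNA damage repair or cell cycle control.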

[3] = NCI Yeast Anticancer Drug Screen. Data for the sgs1 mgt1 strain (AID 161);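 further: 0% = growth of cultures given vehicle only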; details: S. cerevisiae sgs1 mgt1 strain, at 50.0 µM, active compounds read high
Procedure, shortened: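 Growth of a repair-deficient yeast mutant was monitored after compound treatment and expressed as inhibition relative to vehicle-treated cultures.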

[4] = NCI Yeast Anticancer Drug Screen. Data for the cln2 rad14 strain (AID 165);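 further: 0% = growth equal to vehicle treated cultures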; details: S. cerevisiae cln2 rad14 strain, at 50.0 µM, active compounds read high
Procedure, shortened: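 Growth inhibition, relative to vehicle-treated controls, is the read-out. The test organism is a yeast strain with defined genetic alterations, cln2 rad14.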

[5] = NCI Yeast Anticancer Drug Screen. Data for the bub3 strain (AID 167); details: S. cerevisiae bub3 mutant strain, at 50.0 µM, active compounds read high
Procedure, shortened: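 Part of a panel of yeast mutants defective in DNA damage repair or cell cycle regulation. Each strain is grown with compound, and inhibition is calculated relative to solvent-treated cultures.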

[6] = NCI Yeast Anticancer Drug Screen. Data for the mlh1 rad18 strain (AID 175); details: S. cerevisiae mlh1 rad18 strain growth inhibition; at 50.0 µM; active compounds read high
Procedure, shortened: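 Cells of a genetically altered yeast strain, deficient in DNA damage repair, were treated with compound. Their growth was then compared with that of vehicle-treated cultures to give inhibition.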

Measured: growth inhibition

O=C(O)c1ccccc1/C=N/NC1=NCCCCN1
inactive: [1] -46.8% | [2] -23.4% | [3] -29.4% | [4] -9.65% | [5] -7.55% | [6] -33.1%

CCOC(=O)C1=C(C)N(Cc2ccccc2)C(C)=C(C(=O)OCC)C1c1ccccc1O
inactive: [1] 20.5% | [2] 28.2% | [3] 20.1% | [4] 17.6% | [5] 30.8% | [6] 18.6%

CCOc1ccc(/C=C2\N=C(c3ccc([N+](=O)[O-])cc3)OC2=O)cc1
inactive: [1] 11.2% | [2] 19.8% | [3] 3% | [4] 3.45% | [5] 15.6% | [6] 8.15%

COc1cc(C(=O)O)ccc1OS(=O)(=O)O
inactive: [1] -17.4% | [2] -62.5% | [3] -10.7% | [4] -21.6% | [5] -11% | [6] -31.3%

c1ccc(CN2CCC3(N4CCOCC4)C(C2)N=NN3c2ccccc2)cc1 (stereo not given)
inactive: [1] -27.9% | [2] -9.6% | [3] 0.65% | [4] -1.05% | [5] -11.7% | [6] -14.2%

O=C(Cc1ccc([N+](=O)[O-])cc1)ON1C(=O)CCC1=O
inactive: [1] -11.8% | [2] 2.65% | [3] -4.65% | [4] -18.9% | [5] -20.1% | [6] 6%

O=C1C/C(=C\c2ccccc2O)C(=O)c2ccccc21
active: [3] 83.4% | [6] 82.8%
inactive: [1] 66.3% | [2] 61.1% | [4] 57.8% | [5] 54.8%

NC(=O)c1ccccc1N=NNc1ccccc1
inactive: [1] 17.5% | [2] -4.65% | [3] 2.8% | [4] -28.5% | [5] -25.1% | [6] 16.1%

COC(=O)c1ccc(C(=O)OC)c2nc3ccccc3nc12
inactive: [1] 13.1% | [2] 9.35% | [3] 8.45% | [4] 8.9% | [5] 15.1% | [6] 7.6%

O=c1c2cc(S(=O)(=O)Nc3c(Cl)cccc3Cl)ccc2ncn1NS(=O)(=O)c1ccc2ccccc2c1
inactive: [1] -21.8% | [2] -8.6% | [3] -12.4% | [4] 10.4% | [5] -7.9% | [6] -3.75%

CCCC(C)c1ccc(OCc2ccc(C)cc2)cc1 (stereo not given)
inactive: [1] 1.6% | [2] -4.25% | [3] -18.1% | [4] 13.8% | [5] -1.05% | [6] -4.9%

CCSC(SCC)C(Nc1ccc([N+](=O)[O-])cc1[N+](=O)[O-])C(OC(C)=O)C(OC(C)=O)C(COC(C)=O)OC(C)=O (stereo not given)
inactive: [1] 30.9% | [2] 9.65% | [3] 10.2% | [4] 14.8% | [5] -2.9% | [6] 12.8%

COC1OC(CO)C(O)C(OCc2ccccc2)C1OCc1ccccc1 (stereo not given)
inactive: [1] -4.35% | [2] 0.5% | [3] -5.35% | [4] -10.3% | [5] -7.4% | [6] -19.3%

CCCC1OC(c2ccc(OC)cc2)OCC1CC (stereo not given)
inactive: [1] 2.65% | [2] 0.95% | [3] -0.3% | [4] -16.4% | [5] 30.9% | [6] -0.75%

O=[N+]([O-])c1ccc(Cc2ncnc3c2ncn3C2OC(CO)C(O)C2O)cc1 (stereo not given)
inactive: [1] 5.1% | [2] -13.2% | [3] -16.4% | [4] -0.95% | [5] 2.15% | [6] -18.9%

C/C=C/CNc1ccc(C)cc1
inactive: [1] 30.5% | [2] 20.9% | [3] 25.7% | [4] 28.4% | [5] 2.2% | [6] 22.8%

C/C(CC(O)(C(F)(F)Cl)C(F)(F)Cl)=N\Nc1ccccc1
inactive: [1] 28% | [2] 15.1% | [3] 6.55% | [4] 28.1% | [5] -0.9% | [6] 17.5%

CC(=N\N)/C(C)=N/N=C(C)/C(C)=N/N=C(C)/C(C)=N/N=C(C)/C(C)=N/N
inactive: [1] 11.7% | [2] -7.8% | [3] 4.9% | [4] 13.7% | [5] -8.35% | [6] -14.4%

O=C1OC(c2ccccc2)(c2ccccc2)CC1c1ccccc1 (stereo not given)
inactive: [1] 9.05% | [2] 7.5% | [3] 12.8% | [4] -44% | [5] -4.25% | [6] 20.7%

CSc1nc(N)c(NS(=O)(=O)c2ccc([N+](=O)[O-])cc2)c(=O)[nH]1
inactive: [1] 4.35% | [2] -8.05% | [3] 5.65% | [4] -3.95% | [5] 10.1% | [6] 14.1%

Fc1ccc(-c2cc(-c3ccc(F)cc3)cc(-c3ccc(F)cc3)c2)cc1
inactive: [1] -0.4% | [2] 11.5% | [3] 13.2% | [4] 14.2% | [5] -8.15% | [6] 10.4%

COc1ccc(CC(N)C(=O)NC2C(CO)OC(n3cnc4c(N)ncnc43)C2O)cc1 (stereo not given)
inactive: [1] 5.65% | [2] -28.6% | [3] -1.6% | [4] -74.3% | [5] -0.25% | [6] -12.8%

NC(=O)COC(=O)c1c(Cl)nc2sccn12
inactive: [1] 7.55% | [2] 5.1% | [3] -13.9% | [4] 4.75% | [5] 24.6% | [6] 19.1%

Cc1cc(Cl)ccc1NC(=O)/C(=N\NC(C)(C)C)C(C#N)c1nc(-c2ccc([N+](=O)[O-])cc2)cs1 (stereo not given)
inactive: [1] 23.8% | [2] 8.95% | [3] 3.85% | [4] 25.7% | [5] 4.25% | [6] -10.8%

CCC(=O)Nc1cccc2ccccc12
inactive: [1] 5.1% | [2] -12.7% | [3] -10.9% | [4] -92.4% | [5] -5.95% | [6] -3.1%

CCOC(=O)N1CCN(Cc2cc(=O)n3cc(C)ccc3n2)CC1
inactive: [1] -14.1% | [2] -15.5% | [3] 11.3% | [4] 16.2% | [5] 5.95% | [6] 2.2%

CCCCCCCCCCCCCCCC1=NN(c2ccc([N+](=O)[O-])cc2)C(=O)C1
inactive: [1] 14.9% | [2] -3.8% | [3] -25.8% | [4] -8.4% | [5] 1.3% | [6] 0.75%

O=C(Nc1ccc(Cl)cc1)Nc1nnc2nc(CC(=O)c3ccc4ccccc4c3)c(=O)[nH]n12
inactive: [1] 12.9% | [2] 9.45% | [3] 2.2% | [4] -16.3% | [5] 21.8% | [6] 1.3%

COc1ccccc1P(=O)(CCP(=O)(c1ccccc1)c1ccccc1OC)c1ccccc1 (stereo not given)
inactive: [1] 2.15% | [2] 15.5% | [3] 13.3% | [4] 13.5% | [5] -1.75% | [6] 9.5%

O=C(COc1ccc(Cl)c(Cl)c1)Nc1ccc(C(=O)CCl)cc1
inactive: [1] 6% | [2] 31.3% | [3] 19.4% | [4] -3.35% | [5] 42.5% | [6] 9.3%

O=C(CCN1C(=O)NC(c2ccccc2)(c2ccccc2)C1=O)NCCN1CCOCC1
inactive: [1] -0.6% | [2] 13.5% | [3] 5.7% | [4] 0.95% | [5] -2% | [6] 24.7%

CCCC[P+](CCCC)(CCCC)c1ccccc1
inactive: [1] -12.7% | [2] 12.3% | [3] -0.05% | [4] -32.1% | [5] -8.95% | [6] -1.4%

Cc1cccc(-c2cc3cccnc3nc2NN=O)c1C
active: [3] 75.7% | [6] 76.5%
inactive: [1] 64.8% | [2] 68% | [4] 39.3% | [5] 67.1%

O=C1C2=C(Nc3cc([N+](=O)[O-])ccc3N2)OC1c1ccc2c(c1)OCO2 (stereo not given)
inactive: [1] -10.4% | [2] -16.9% | [3] -15.1% | [4] 5.75% | [5] -28.2% | [6] -5.45%

O=C1c2ccccc2C(=O)N1Cc1ccccc1-c1c2nc(c(-c3ccccc3CN3C(=O)c4ccccc4C3=O)c3ccc([nH]3)c(-c3ccccc3CN3C(=O)c4ccccc4C3=O)c3nc(c(-c4ccccc4CN4C(=O)c5ccccc5C4=O)c4ccc1[nH]4)C=C3)C=C2
inactive: [1] 11.8% | [2] -1.55% | [3] -0.8% | [4] -3.4% | [5] 13.6% | [6] -14%

N#CC(NCc1cccc(CNC(C#N)c2ccccc2)c1)c1ccccc1 (stereo not given)
inactive: [1] -4.8% | [2] 8.4% | [3] -28.1% | [4] -16.4% | [5] -28.7% | [6] -19.8%

CC(C)(CO)[C@@H](O)C(=O)NCCC(=O)O
inactive: [1] -27.5% | [2] -45.9% | [3] -10.2% | [4] 15.4% | [5] -27% | [6] -23.9%

CCC(=O)C(CC)Cc1ccc(OC)c(OC)c1 (stereo not given)
inactive: [1] 1.4% | [2] -15.9% | [3] -11.8% | [4] -5.55% | [5] 6.55% | [6] 2.25%

O=c1[nH]c2c([N+](=O)[O-])cc(Cl)cc2nc1/C=C(\O)c1ccncc1
inactive: [1] 42.5% | [2] 8.75% | [3] 42.6% | [4] 9.45% | [5] 18.3% | [6] 51.4%

CCCCCCCCCCCCCCCCCCOC(=O)c1cccnc1
inactive: [1] 23.1% | [2] 10.3% | [3] 15.8% | [4] 20.7% | [5] 23.8% | [6] 27.3%
